FXIIa inh mix: blocks human factor XIIa in pooled compound mixtures; P00748; purified FXIIa, fluorogenic substrate; inhibition, % at 5 µM; 0.2% of 62,000 active; AID 684;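 further: 0% = enzyme without compound and 100% = no enzyme blank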
FXIa inh mix: factor XIa (human) inhibition, mixture screen; P03951; purified FXIa, fluorogenic substrate, pooled mixtures; inhibition, % at 5 µM; 0.19% of 62,000 active;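 further: each value is inhibition by a whole ten-compound pool holding the compound; 0% = enzyme with no mixture and 100% = wells lacking enzyme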
Target sequence (P03951 19-387 limits assumed): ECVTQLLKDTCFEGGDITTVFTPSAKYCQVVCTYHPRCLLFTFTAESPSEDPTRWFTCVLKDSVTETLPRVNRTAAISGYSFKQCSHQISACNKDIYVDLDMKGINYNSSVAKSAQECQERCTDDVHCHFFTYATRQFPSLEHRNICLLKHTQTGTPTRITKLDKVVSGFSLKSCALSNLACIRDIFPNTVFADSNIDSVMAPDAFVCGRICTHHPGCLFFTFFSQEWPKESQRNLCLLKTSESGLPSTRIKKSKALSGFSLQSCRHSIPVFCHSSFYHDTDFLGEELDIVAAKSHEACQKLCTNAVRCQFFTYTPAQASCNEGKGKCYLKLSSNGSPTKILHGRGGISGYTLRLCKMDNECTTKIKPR
Target sequence (P03951 388-625 limits assumed): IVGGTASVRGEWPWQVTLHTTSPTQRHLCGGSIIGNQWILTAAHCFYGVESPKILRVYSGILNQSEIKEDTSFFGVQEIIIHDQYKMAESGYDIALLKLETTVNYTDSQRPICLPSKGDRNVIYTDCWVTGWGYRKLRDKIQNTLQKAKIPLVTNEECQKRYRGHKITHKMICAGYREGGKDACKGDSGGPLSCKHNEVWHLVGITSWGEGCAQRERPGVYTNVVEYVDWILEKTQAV
MT1-MMP txn act: activates MT1-MMP transcription; HT1080 MT1-MMP promoter luciferase reporter, luminescence, overnight; hits give high values; activation factor at 10 µM; 0.16% of 86,000 active;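 active means activation factor of at least 2 for MT1-MMP transcription at 10 µM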
Her2 expr inh: Her2 kinase expression inhibition; AID 645; P04626; SKBR-3 HER2 protein level, AlphaScreen, 18-24 h; hits give low values; 0.69% of 65,000 active; HER2 level % of control, % at 10 µM;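 active means HER2 level under 5% of the carrier-only control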;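 further: 100% = DMSO carrier and 0% = 500 nM PU-H71 HSP90 inhibitor; lower value means stronger loss of Her2 protein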
Numbers without * were called inactive; · = not tested or not shown. In the library only some 0.88% were active in any assay of this set; here they are far more common. Unless noted, no stated cut-off is given here; in the data, active means inhibition above about 20% (passing the limit was not always enough); inactive means the rest.

SMILES | FXIIa inh mix | FXIa inh mix | MT1-MMP txn act | Her2 expr inh
COC(=O)N1[C@H](Cc2ccccc2)C=C[C@]1(C)C(=O)NCc1ccc(C)o1 | · | · | 1 | ·
CCOC(=O)N1CCN(c2nnnn2-c2ccccc2)CC1 | 2 | -1 | 1.1 | -26*
Cc1ccc(C(c2sc3nc(C)nn3c2O)N2CCN(CCO)CC2)cc1 (configuration not stated) | -1 | 6 | 1 | 71
Cc1ccc(/C=C/C2=Cc3c(sc(NC(=O)CSc4n[nH]c(N)n4)c3C#N)C(C)(C)C2)o1 | 6 | -2 | 1.2 | -1.5*
COC(=O)c1ccc(C(NC(=O)OCc2ccccc2)/C(C)=C/[C@@H](C)C(=O)O)cc1 (some centres not stated) | · | · | 1.2 | ·
CCCCOC(=O)CCn1[nH]c(=O)c2ccccc2c1=O | 0 | 6 | 1.2 | 91
Cc1ccc(CNC(=O)[C@H]2C[C@@H]2[C@H](NP(=O)(c2ccccc2)c2ccccc2)c2ccccc2)c(F)c1F | · | · | 1.2 | ·
CC(=O)c1ccc(NC(=O)Nc2ccc(Cl)cc2)cc1 | · | · | 1.6 | ·
COc1ccc(-n2nnc3c(SCC(=O)NCC4CCCO4)ncnc32)cc1 (configuration not stated) | 23 | 9 | 1 | -0.9*
CCCN1C(=O)C(O)(C2CC(=O)CC(C)(C)O2)c2ccccc21 (configuration not stated) | 22* | 1 | 1 | 97
CCC1=C2CC[C@H]3C(=O)N(CC)C(=O)[C@H]3[C@H]2[C@@]2(Cc3ccccc3)C(=O)N(CCOC)C(=O)N2C1=O | · | · | 1.2 | ·
Cc1ccccc1-c1nc(-c2ccc(NC(=O)c3ccc4c(c3)OCO4)cc2)no1 | · | · | 1.1 | ·
COc1ccc(/C=C/C(O)=C2/C(=O)N(C)C3(C)CC2c2ccccc2O3)cc1 (configuration not stated) | 8 | 9 | 0.9 | -6.0*
COC(=O)c1ccc(C(NC(=O)OCc2ccccc2)/C(C)=C/[C@@H](C)C(=O)NCCN2CCOCC2)cc1 (some centres not stated) | · | · | 1 | ·
Nc1c(C(=O)Nc2ccccc2)sc2nc(-c3ccco3)ccc12 | -5 | 1 | 1.1 | -5.4*
CCCN1C(=O)c2cc(C(=O)NC3CCCCCC3)ccc2C1O (configuration not stated) | 10 | 5 | 1.2 | 99
Cc1ccc2nc(Nc3ccccc3)c(/C=N/O)c(=O)n2c1 | · | · | 1 | -25*
CCCCOC(=O)C(C#N)c1nc2ccccc2nc1N1CCN(Cc2ccc3c(c2)OCO3)CC1 (configuration not stated) | 4 | 7 | 1 | -55*
Cc1ccccc1OCCCC(=O)Nc1nccs1 | -3 | 6 | · | -20*
CC1(C)CC(=O)C2=C(C1)OC(=O)C2(NC(=O)c1cccs1)C(F)(F)F (configuration not stated) | 11 | 3 | 1.2 | -12*
Cc1cccc(Nc2nc(-c3ccccn3)cs2)n1 | -1 | -7 | 0.9 | -21*
CCC(=O)Nc1nc(C)cc(SCC(=O)OC)n1 | -1 | 21* | 1.1 | 107
CN(CC(=O)NC(=O)NCc1ccco1)Cc1nc2ccccc2c(=O)[nH]1 | -8 | 7 | 1 | -33*
O=C(c1csc2c1CCCC2)n1cccn1 | 11 | 45* | 1.1 | 104
Cn1c(=O)oc2cc(S(=O)(=O)Nc3ccc4c(c3)OCO4)ccc21 | 45* | 7 | 1.1 | 88
SMILES | FXIIa inh mix | FXIa inh mix | MT1-MMP txn act | Her2 expr inh
Cc1ccc(C)c(-n2nnnc2Sc2nnnn2-c2ccccc2)c1 | 2 | 4 | 0.6 | -11*
O=C(CS(=O)(=O)c1ccccc1)N1CCCCCC1 | 1 | 8 | 1.4 | 108
CC(=O)Nc1cc(OC(=O)c2ccco2)cc(OC(=O)c2ccco2)c1 | 9 | 25* | · | 170
O=C(Nc1cccc(C(=O)N2CCOCC2)c1)NC1CCCCC1 | 5 | 4 | 1.1 | -22*
COCCNC(=O)c1ccccc1NC(=O)c1ccc(OC)c(OC)c1 | -4 | -5 | 1.3 | 183
COCCNC(=O)c1cc(-c2ccc(OC)c(OC)c2)on1 | 12 | 0 | 1.1 | 102
COC(=O)[C@@]1(Cc2ccccc2)[C@H]2c3cc(C(=O)N(C)C)n(Cc4ccc(O)c(OC)c4)c3C[C@H]2CN1C(=O)c1ccccc1 | · | · | 1.1 | ·
Cc1ccc2nc(NCc3ccco3)c(C=NCc3ccco3)c(=O)n2c1 | -2 | 5 | 1.1 | 122
COc1ccc(C2CC(c3cccs3)=Nc3ccccc3S2)cc1 (configuration not stated) | · | · | 2.1* | ·
COC(=O)[C@@]1(Cc2ccc(OC)cc2)[C@H]2c3cc(C(=O)N(C)C)n(CCF)c3C[C@H]2CN1C(=O)c1ccccc1 | · | · | 1.2 | ·
CCOC(=O)c1c(C)oc2c1c(C(c1cccnc1)N1CCN(C)CC1)c(O)c1ccccc12 (configuration not stated) | 3 | 11 | 1.7 | -16*
COC(=O)[C@@]1(Cc2ccc(OC)cc2)[C@H]2c3cc(C(=O)N4CCCC4)n(Cc4cc(F)c(F)c(F)c4)c3C[C@H]2CN1C(=O)c1ccccc1 | · | · | 1.2 | ·
COc1ccccc1NC(=O)c1sc2nc(-c3ccco3)ccc2c1N | -1 | -2 | 1.1 | -0.3*
Cc1cccc(CS(=O)(=O)c2nnc([C@H](Cc3ccccc3)NC(=O)OC(C)(C)C)o2)c1 | · | · | 1.1 | ·
CCN(C(=O)COC(=O)c1cc(C)n(-c2ccc(F)cc2)c1C)C1CCS(=O)(=O)C1 (configuration not stated) | 1 | 8 | 1.1 | -20*
Cc1ccc(-n2nc(C(=O)NCc3ccc(C)o3)c3c4ccccc4n(C)c3c2=O)cc1 | · | · | 1.1 | ·
Cc1sc(/N=C/c2ccccc2O)c(C#N)c1C | · | · | 2* | ·
Cc1cc(C)cc(N(CC(=O)N2CCOCC2)S(=O)(=O)c2ccccc2)c1 | · | · | 1.1 | ·
O=c1cccc(-c2ccccc2)[nH]1 | -2 | 12 | 1.2 | -26*
O=C(C1CCC(CNS(=O)(=O)c2cccc3cccnc23)CC1)N1CCCC1 (configuration not stated) | 22* | 1 | 1 | 66
CC(C)N(C(=O)c1ccc2nc3c4ccccc4c4ccccc4c3nc2c1)C(C)C | · | · | 1.2 | ·
N#C/C(=N\Nc1ccccc1F)C(=N)N1CCCCC1 | · | · | 2* | ·
COc1cccc(C2NC(=O)NC(C)=C2C(=O)Nc2cccc(C)c2C)c1 (configuration not stated) | 21* | 5 | 1.1 | 95
COc1ccc(C2CCCN2C(=O)c2cccs2)cc1 (configuration not stated) | 3 | 4 | 1.2 | 114
CC(=O)N1[C@H](C)C=C[C@]1(Cc1ccccc1)C(=O)NCc1ccc(C)o1 | · | · | 1 | ·
SMILES | FXIIa inh mix | FXIa inh mix | MT1-MMP txn act | Her2 expr inh
CCOC(=O)c1sc(NC(=O)CSc2n[nH]c(-c3ccccc3)n2)c(C#N)c1C | 1 | 7 | 1.1 | 47
CCOC(=O)C1=C(C)N=c2s/c(=C\c3ccncc3)c(=O)n2C1c1ccc2c(c1)OCO2 (configuration not stated) | 13 | 1 | 1 | -75*
CCOC(=O)N1CCN(C(=O)CSCc2nc(-c3ccccc3F)oc2C)CC1 | · | · | 1 | 102
Cc1ccc(Cl)cc1N1CCN(Cc2nc3c(c(=O)[nH]c(=O)n3C)n2Cc2ccccc2F)CC1 | -15 | 9 | 1.1 | 3.2*
Cc1cc(C)cc(N2CCCn3c2nc2c3c(=O)n(CCN3CCOCC3)c(=O)n2C)c1 | 13 | 23* | 1 | 131
CC1=C(C)[N+](=O)C2(O)CCCCC2(C)N1[O-] (configuration not stated) | · | · | 0.9 | ·
COc1ccccc1NC(=O)CSc1nnc(-c2ccccn2)n1Cc1ccco1 | 3 | 50* | 1 | 99
OCCCc1nc2n(n1)C(c1ccccc1)C=C(c1ccccc1)N2 (configuration not stated) | 9 | 5 | 1.4 | 107
CCC(=O)Nc1cc(NC(=O)CSc2ncc(-c3ccc(F)cc3)n2Cc2ccco2)ccc1C | -1 | -1 | 2.1* | 89
O=C1C(C2=C(O)c3ccccc3C2=O)=Nc2ccccc21 | 2 | 0 | · | -16*
